Measurements: PubChem BioAssay AID623868 (Vanderbilt High Throughput Screening Facility, 2012)
About 760 (36%) of roughly 2,100 compounds were called active.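 The calls were made as follows: active = thallium-flux fluorescence traces judged by eye to show enhanced or reduced glutamate response, manual score 1 or -1, so both directions (some results past the limit were not filed as active); inactive = the rest, including fluorescent or raised-baseline compounds.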 Not all results are given here.

Experiment: thallium influx changes without GIRK channels – cell-based, HEK-293 rmGlu8, no GIRK, thallium flux, counter-screen for GIRK activator project, confirmation (AID 623868);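 also: extra codes mark interference with 3 for fluorescent and 4 for baseline rise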
Conditions: thallium flux fluorescence, at 10 µM, actives lie on both sides, codes: 1 enhancer, -1 blocker, 0 none, thallium stimulus containing EC20 glutamate

| Structure (SMILES) | manual score |
| --- | --- |
| COc1ccc(-c2nnc3sc(C4CCCCC4)nn23)cc1OC | -0.5 (inactive) |
| CCC(C)n1c(=S)[nH]c2c(sc3ccc([N+](=O)[O-])cc32)c1=O (stereo not given) | 1 (active) |
| Cc1cccc(C)c1NC(=S)NC(=O)CCc1ccccc1 | 1 (active) |
| Cn1c(=O)cc(OCCCC(=O)NCc2ccc3c(c2)OCO3)c2ccccc21 | 0 (inactive) |
| COc1ccc(-c2cc(C(F)(F)F)c3c(n2)sc2c(O)cc(=O)[nH]c23)c(OC)c1 | 0 (inactive) |
| S=C1NC2=C(CCCC2)C2(CCCCC2)N1 | 0 (inactive) |
| O=C(NC(Nc1nc2ccc([N+](=O)[O-])cc2s1)(C(F)(F)F)C(F)(F)F)c1ccccc1Cl | 1 (active) |
| CCOC(=O)c1c(NC(=O)CSc2nnc(-c3ccncc3)n2Cc2ccco2)sc(C(C)=O)c1C | -1 (active) |
| CCOc1cc(C)nc(N2CCN(C3CCCCC3)CC2)n1 | 0 (inactive) |
| CC(=O)c1ccc(N2CCCC2)c(F)c1 | 0 (inactive) |
| O=C(CC(=O)Nc1ccccn1)Nc1ccccn1 | 0 (inactive) |
| N#CCSc1nc2ccc(N3CCOCC3)cc2c(=O)n1CCc1ccccc1 | 0 (inactive) |
| COC(=O)c1cc(=O)n(CCc2ccc(OC)cc2)c(=Nc2ccc(F)c(Cl)c2)s1 | 0 (inactive) |
| CCN=c1scc(-c2ccco2)n1/N=C/c1ccc(O)cc1 | 0 (inactive) |
| COCCNCCOc1ccccc1-c1ccccc1 | 0 (inactive) |
| CC(C)c1ccc(-c2noc(C3CCCN(S(C)(=O)=O)C3)n2)cc1 (stereo not given) | 0 (inactive) |
| O=C(Nc1cc(Cl)ccc1Oc1ccccc1)c1ccccc1F | 0 (inactive) |
| COC(=O)c1sc(NC(=S)NC(=O)c2cccc(C)c2)nc1C | 1 (active) |
| CN(C)c1nc2ccccc2c(N)c1-c1ccccc1 | 0 (inactive) |
| CSc1ccccc1NC(=O)Nc1ccc(Cl)cc1 | 0 (inactive) |
| O=C(COc1ccc(Cl)cc1Cl)NNC(=S)Nc1ccc(F)cc1 | 1 (active) |
| O=C(NNc1nc2ccccc2nc1C(F)(F)F)c1ccccc1 | 1 (active) |
| COc1cc(/C=C(\C#N)C(=O)Nc2cccnc2)ccc1OC(C)C | 0 (inactive) |
| CCOc1ccc(-c2nc(-c3ccncc3)no2)cc1OCC | 0 (inactive) |
| CC(NC(=O)C1CC=CCC1C(=O)O)C1CC2CCC1C2 (stereo not given) | 0 (inactive) |
| Cc1ccc(C)c(NC(=S)NNC(=O)c2csc(C(C)C)c2)c1 | 1 (active) |
| COC(=O)c1ccccc1NC(=O)Nc1cnccn1 | 0 (inactive) |

| Structure (SMILES) | manual score |
| --- | --- |
| COc1cccc(-n2c(SCC(=O)NCCC3=CCCCC3)nc3n[nH]c(C)c3c2=N)c1 | 0 (inactive) |
| O=C(NC(=S)N1CCCc2ccccc21)c1ccccc1 | 1 (active) |
| O=C(C1CCCN(Cc2cccs2)C1)N1CCCCCC1 (stereo not given) | 0 (inactive) |
| Cc1ccccc1C(=O)NC(=S)Nc1ccc(Oc2ccc(Cl)cc2)cc1 | 0 (inactive) |
| CC12CCC(C(=O)N(CSC(=S)N/N=C\c3ccccc3Cl)C1=O)C2(C)C (stereo not given) | 1 (active) |
| COc1ccc2nc(NC(=S)N(C)C)sc2c1 | 1 (active) |
| O=C(COc1ccc2ccccc2c1CN1CCOCC1)N1CCc2ccccc21 | 0 (inactive) |
| Cc1cccc(N2C(=O)CS/C2=N\NC(=O)c2ccc(Cl)cc2)c1C | 1 (active) |
| O=C(Nc1nnc(-c2ccc(Cl)cc2)o1)c1cccc(N2C(=O)CCC2=O)c1 | 1 (active) |
| CCOC(=O)Cn1c(=O)oc2cc(S(=O)(=O)NCCCc3ccccc3)ccc21 | 0 (inactive) |
| COCCCNCCCOc1ccc(Cl)cc1Br | 0 (inactive) |
| O=C(c1ccc(CS(=O)(=O)c2ccc(Br)cc2)o1)N1CCN(c2ncccn2)CC1 | 0 (inactive) |
| COc1ccc(C(=O)NC(=S)NNC(=O)CCc2ccccc2)cc1 | 1 (active) |
| CCOC(=O)c1oc2nc(C(C)C)c3c(c2c1N)CC(C)(C)OC3 | 0 (inactive) |
| Cc1ccccc1-c1nc(CN2CCC(C(=O)NCCCN3CC(C)CC(C)C3)CC2)c(C)o1 (stereo not given) | 0 (inactive) |
| CC(=O)c1cccc(NC(=O)C2CCCN2S(=O)(=O)c2cccc3cccnc23)c1 (stereo not given) | 0 (inactive) |
| CC(C)(C)c1ccc(-c2n[nH]c(=S)n2C2CCCC2)cc1 | 1 (active) |
| COc1ccc(NC(=O)COC(=O)CC23CC4CC(CC(C4)C2)C3)c([N+](=O)[O-])c1 | 0 (inactive) |
| COc1cccc(NC(=O)C(Sc2nc3ccccc3c(=O)n2CC(C)C)c2ccccc2)c1 (stereo not given) | 1 (active) |
| CCCc1cc(=O)n2[nH]c(-c3ccc(Br)cc3)cc2n1 | 0 (inactive) |
| O=C1c2ccccc2NC(c2ccc(-c3cccc(Cl)c3)o2)N1O (stereo not given) | 1 (active) |
| CC1=NCCN1S(=O)(=O)c1cc(Cl)ccc1Cl | 0 (inactive) |
| Cc1ccn2c(NC3CCCCC3)c(C(C)C)nc2c1 | 0 (inactive) |
| Cc1cc(Cl)ccc1OCC(=O)Nc1ccccc1N1CCOCC1 | 0 (inactive) |
| Cc1onc(-c2c(F)cccc2Cl)c1C(=O)OCn1nnc2ccccc2c1=O | 0 (inactive) |
| S=C(N/N=C/c1ccccc1)N1CCOCC1 | 1 (active) |
| C=CCn1c(=O)c2c(C)c(C)sc2n2c(Nc3ccc(OC)cc3)nnc12 | -1 (active) |

| Structure (SMILES) | manual score |
| --- | --- |
| O=C(NNC(=O)c1cccnc1SCc1cccc([N+](=O)[O-])c1)c1cccnc1 | 0 (inactive) |
| O=C(CC(O)(C(F)(F)F)C(F)(F)F)Nc1ccc(Cl)c(Cl)c1 | 0 (inactive) |
| O=c1c2ccccc2nc(-c2cccc(Cl)c2)n1O | 1 (active) |
| CCCCC(=O)Nc1ncc2c(n1)CC(C)(C)CC2=O | 0 (inactive) |
| O=C(NCCSCc1ccco1)Nc1cccc(Cl)c1 | 0 (inactive) |
| CC12CCC(C(=O)N(CSC(=S)N/N=C\c3ccccc3O)C1=O)C2(C)C (stereo not given) | 1 (active) |
| COc1ccc(C(=O)Nc2ccccc2)cc1S(=O)(=O)Nc1cc(C)on1 | 0 (inactive) |
| COc1ccc(C(=S)Nc2ccc(N(C)C)cc2)cc1 | 0 (inactive) |
| COc1ccc(C(=O)NNC(=S)NC(=O)c2ccco2)cc1 | 1 (active) |
| O=C(Nc1ccc(F)cc1)c1cccc2c1C(=O)N(Cc1ccccn1)C2 | 0 (inactive) |
| Cc1[nH]n(-c2ccccc2)c(=O)c1/C=N/c1ccccn1 | 1 (active) |
| CC(C)n1c(-c2ccc(C(C)(C)C)cc2)n[nH]c1=S | 1 (active) |
| COc1ccc(C(OC(=O)c2cccs2)C(=O)NCC2CCCO2)cc1 (stereo not given) | 0 (inactive) |
| CCOC(=O)Cc1csc(NC(=S)NC(=O)c2ccc(C)cc2)n1 | 1 (active) |
| Cc1ccccc1CNC(=O)Nc1cccs1 | 0 (inactive) |
| COc1cc(/C=C(/C#N)c2ccc(F)cc2)ccc1OCc1ccc(C(=O)O)o1 | -1 (active) |
| Fc1ccc(NC(=S)NN=C2CCCCCC2)cc1 | 1 (active) |
| CCOc1ccc(N2C(=O)CC(SC(=NC)Nc3ccc(F)cc3)C2=O)cc1 (stereo not given) | 0 (inactive) |
| O=C(NC(=S)Nc1ccc(N2CCOCC2)cc1)c1cccc(Cl)c1 | 1 (active) |
| CCOc1ccccc1Nc1nnc(Cc2ccccc2Cl)c(=O)[nH]1 | 0 (inactive) |
| CCNC(=S)N/N=C/c1c(Cl)cccc1Cl | 1 (active) |
| C/C(=N\NC(=O)COc1ccc(C)cc1C(C)C)c1ccc(-n2ccnc2)cc1 | 0 (inactive) |
| COc1c2occc2c(OC)c2c(=O)cc(C(F)(F)F)oc12 | 0 (inactive) |
| Cc1ccc(-c2c(C)sc(NC(=O)C3C4CCC(O4)C3C(=O)O)c2C(=O)OC(C)C)cc1 (stereo not given) | 0 (inactive) |
| CCc1nc(SCC(=O)N2CC(=O)Nc3ccccc32)c2c(C)c(C)sc2n1 | 1 (active) |
| CCc1ccc(C2=NN(c3ccc(S(N)(=O)=O)cc3)C(c3ccc(F)cc3)C2)cc1 (stereo not given) | 0 (inactive) |
| CCN(Cc1ccccc1)C(c1ccccn1)c1nnnn1C1CCCCC1 (stereo not given) | 0 (inactive) |

| Structure (SMILES) | manual score |
| --- | --- |
| CC(C)(C)c1nnc(N/N=C/c2ccccc2)n(N)c1=O | 0 (inactive) |
| Cc1cccc(CSc2cccc3cccnc23)c1 | 1 (active) |
| Fc1ccc(NC(=S)N/N=C/c2ccc(F)c(F)c2)c(F)c1 | 1 (active) |
| O=C(CSc1nnnn1-c1cccc2c1CCCC2)NC1CCCC1 | 0 (inactive) |
| Cc1ccc(-n2ncc3c(SCc4ccccc4)ncnc32)cc1 | 1 (active) |
| COc1ccc(C(=O)N/N=C/c2ccc3cccc(OCc4ccccc4)c3n2)cc1 | 1 (active) |
| CCOC(=O)c1c(NC(=S)NCCc2ccccc2)sc2c1CC(C(C)C)OC2 (stereo not given) | 0 (inactive) |
| COc1ccc2cc(C(=O)NCC(=O)O)sc(=O)c2c1OC | 0 (inactive) |
| N=c1c(C(=O)NCc2ccco2)cc2c(=O)n3ccccc3nc2n1CCc1ccccc1 | 0 (inactive) |
| O=C(NNC(=S)Nc1cccc(C(F)(F)F)c1)c1cccc(Cl)c1 | 0 (inactive) |
| CC12CN(Cc3ccccc3)CC(C)(CN(Cc3ccccc3)C1)C2=NO | 0 (inactive) |
| C=CCN(CC=C)C(=S)NC(=O)c1ccc([N+](=O)[O-])cc1 | 1 (active) |
| COc1ccccc1CNC(=O)c1c(N)n(CCCN2CCOCC2)c2nc3ccccc3nc12 | 0 (inactive) |
| CCOC(=O)CSC1=C(C#N)C(=O)NC(c2ccc(OC)c(OC)c2)S1 (stereo not given) | 0 (inactive) |
| Cc1cc(C(=O)CSc2nnc(-c3ccncc3)n2-c2ccccc2)c(C)n1C | 0 (inactive) |
| O=C(NC(=S)Nc1ccccc1)c1csnn1 | 1 (active) |
| CCC1c2ccc(C)n2CCN1C(=O)Nc1ccccc1C(=O)OC (stereo not given) | 0 (inactive) |
| COc1ccccc1Nc1ccc(Nc2ccccc2OC)nn1 | 0 (inactive) |
| CC(C)CNC(=S)Nc1ccc(Oc2ccccc2)cc1 | 0 (inactive) |
| COc1ccc(-n2c(=S)[nH]c3ccccc32)cc1 | 1 (active) |
| CC1(C)Cc2cccc(OCC(=O)Nc3ccccc3N3CCOCC3)c2O1 | 0 (inactive) |
| Cc1ccc(C(=O)c2ccc(N3CCOCC3)c(F)c2)cc1 | 0 (inactive) |
| Fc1ccccc1CNC(=S)Nc1ccc(Cl)cc1 | 0 (inactive) |
| COc1ccc(-c2nnc(Nc3nc4c(OC)cccc4s3)o2)cc1 | 1 (active) |
